# Measurements: PubChem BioAssay (NCATS)
# Records with an inconclusive call do not appear. Active and inactive are the calls of the source. Calls follow the shape of the dose curve; as a rule, active = well fitted cell-killing curve with a large enough effect; inconclusive = small, poorly fitted or top-dose-only effect; inactive = flat fitted curve, though single readings scatter.
# Test: Cellular viability qHTS for adrenocortical cancer (ACC) cell line NCI-H295R (AID 1963990);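 also: 0% = DMSO only wells and -100% = full killing with cytotoxic reference compound; nearly all actives have a fitted effect of over 60% in size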
# Details: CellTiter-Glo ATP luminescence, 48 h; series mostly up to 46.1 µM; activity change, negative = viability loss: at the top concentration
# Summary of the method: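 Viability of NCI-H295R after 48 h of treatment (final up to 46 uM) measured through cellular ATP luminescence.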
SMILES,"activity change, negative = viability loss",Potency
CC1(C)S[C@@H]2[C@H](NC(=O)C(c3ccccc3)S(=O)(=O)O)C(=O)N2[C@H]1C(=O)O (stereo not given in full),0.325% (inactive),
Cn1cc(S(C)=O)c(=O)c2ccc(F)cc21 (stereo not given),-0.161% (inactive),
CC(C)(C)c1ccc(C(=O)CCCCl)cc1,-8.58% (inactive),
Cc1cccc(C(=O)O)c1O,-15.5% (inactive),
CCCCN(CCN(CCCC)C(=O)N1CCOCC1)C(=O)N1CCOCC1,-22.2% (inactive),
CN/C(=C\[N+](=O)[O-])NCCSCc1csc(CN(C)C)n1,-18% (inactive),
O=C(O)c1cn(C2CC2)c2cc(Cl)c(F)cc2c1=O,5.6% (inactive),
Cc1nc([N+](=O)[O-])cn1-c1ccc([N+](=O)[O-])cc1,-0.646% (inactive),
CN(C)C(=O)CNC(=O)Cc1ccccc1,-1.83% (inactive),
Cn1c(=O)c2c(ncn2CC(=O)O)n(C)c1=O,2.09% (inactive),
O=C1CC2(CCCC2)CC(=O)N1,-19.9% (inactive),
CN=C(N)NC(=O)Nc1c(C)cccc1C,-16.2% (inactive),
O=C(Nc1cccnc1)c1cc(-c2ccnc(F)c2)ccc1OCc1ccccc1,1.48% (inactive),
C=CCN1C[C@H](C(=O)N(CCCN(C)C)C(=O)NCC)C[C@@H]2c3cccc4[nH]cc(c34)C[C@H]21,5.85% (inactive),
O=C(Oc1ccccc1)c1cccc(C(=O)Oc2ccccc2)c1,-10.6% [at 92.7 µM] (inactive),
CCOC(=O)c1ccc(O)cc1,-4.81% (inactive),
OCC(O)CS (stereo not given),-0.0625% (inactive),
COc1ccccc1OCC1CNC(=O)O1 (stereo not given),14.7% (inactive),
NCCO,-8.53% [at 92.7 µM] (inactive),
CCO/C([O-])=N/c1c[n+](N2CCOCC2)no1,-6.52% (inactive),

SMILES,"activity change, negative = viability loss",Potency
O=C(O)CCc1nc2ccccc2[nH]1,-6.4% (inactive),
O=c1[nH]c(=O)n([C@H]2O[C@H](CO)[C@@H](O)[C@@H]2O)cc1/C=C\Br,1.1% (inactive),
CC(N)CCCC(C)(C)O (stereo not given),-20% (inactive),
Cc1ccc(C(C)C)c(O)c1,-3.67% (inactive),
CCN(CC)CC(=O)Nc1c(C)cccc1C,-1.05% (inactive),
CCCCCCCCCCCCCCCC(=O)OC(C)C,-12.1% (inactive),
Cc1ccc(C(=O)C(C)CN2CCCCC2)cc1 (stereo not given),-15.3% (inactive),
CC(C)(C)NCC(O)COc1ccc(NC(=O)NC2CCCCC2)cc1 (stereo not given),-1.52% (inactive),
O=C(NN1CCCC1)NS(=O)(=O)c1ccc(Cl)cc1,-28.2% (inactive),
CCOC(N)=O,7.61% (inactive),
CCCCCCCCCCCCCCC[C@H](O)[C@@H](N)CO,-10.7% (inactive),
CC(C)(Oc1ccc(Cl)cc1)C(=O)O,12.9% (inactive),
O=[N+]([O-])c1nccn1CO[C@@H](CO)[C@H](O)CO,-21.7% (inactive),
CCOC(CN1CCN(CC(C)C(=O)c2ccccc2)CC1)c1ccccc1 (stereo not given),-0.104% [at 20 µM] (inactive),
OC[C@H]1O[C@@H](Oc2ccc(O)cc2)[C@H](O)[C@@H](O)[C@@H]1O,-11.7% (inactive),
CN1CCC(N(Cc2cccs2)c2ccccc2)CC1,-0.314% (inactive),
Cc1cccc(C)c1NC(=O)c1cc(S(N)(=O)=O)c(Cl)cc1O,-33.6% (inactive),
CNC(=O)c1c(I)c(NC(=O)CCCCC(=O)Nc2c(I)c(C(=O)O)c(I)c(C(=O)NC)c2I)c(I)c(C(=O)O)c1I,-5.63% (inactive),
CCN(CC)CCCC(C)Nc1ccnc2cc(Cl)ccc12 (stereo not given),,inactive
CC(=O)Nc1c(I)c(NC(C)=O)c(I)c(C(=O)O)c1I,-7.11% (inactive),
